Compound activity as filed in PubChem.
Sampled rows, rich in hits. Any-hit rate of the full collection: about 21%.
NS1 inh – influenza NS1 inhibition; Potency, µM (series often up to 46.1 µM); actives 0.4% (n = 270,000); AID 2326; further: actives are rising curves; nearly all actives have a fitted effect of over 50% in size
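S. cerevisiae expressing influenza A NS1, grown in glucose, washed, then diluted 1:100 into pH 6.0 -URA galactose medium with 23 nl compound. Growth recovery read as OD600; NS1-free strain serves as control.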
Shiga toxin inh – Shiga toxin inhibition; inhibition, % at 38.7 µM; Vero cells, Shiga toxin protein synthesis inhibition reporter; actives 9.2% (n = 290,000); AID 2315; in the data active means inhibition mostly above about 28%, no sharp cut-off; inactive means mostly below about 43%
Pf growth 48h – inhibits P. falciparum growth in the first generation, 48 h; actives 5.9% (n = 310,000); P. falciparum luciferase growth in erythrocytes, 48 h; Potency, µM (doses to about 28.7 µM), hits mostly inhibitors; active means well fitted inhibition curve with a large enough effect; inconclusive means small, poorly fitted or top-dose-only effect, or another doubt; inactive means no such curve, though single readings can be large or run the other way
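A one-generation exposure of luciferase-tagged malaria parasites in RPMI 1640/Albumax erythrocyte culture, 37 C and 5% CO2. Inhibition is inferred from decreased luminescence after adding detection reagent.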
CHX counter – affects cycloheximide protein synthesis inhibition readout, counter-screen | cell reporter, cycloheximide protein synthesis inhibition counterscreen | max response, % | actives 12% (n = 300,000); in the data active means max response mostly above about 13%, no sharp cut-off; inactive means mostly below about 14%; further: read at 38.3 µM for the half of the compounds with a filed dose
SARS PLpro yeast – SARS-CoV PLP inhibition in yeast; S. cerevisiae expressing SARS-CoV PLpro, growth rescue; Potency, µM (top dose mostly 32.9 µM), usual class: activators; actives 0.19% (n = 330,000); further: nearly all actives have a fitted effect of over 55% in size
Pf growth 96h – P. falciparum growth inhibition at 96 hours | P. falciparum luciferase reporter growth, 96 h | Potency, µM (top dose mostly 28.7 µM), actives largely listed as inhibitors | AID 504834 | actives 6.9% (n = 320,000); active means well fitted inhibition curve with a large enough effect; inconclusive means small, poorly fitted or top-dose-only effect, or another doubt; inactive means no such curve, though single readings can be large or run the other way
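Cell-based qHTS: luciferase-tagged P. falciparum in erythrocytes (2% hematocrit, 0.05% parasitemia final) incubated with compounds for 96 hours, 37 C, 5% CO2; luciferase detection reagent then added and luminescence measured.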
Hits are given with their value; 0 = inactive; ? = inconclusive; - = no result given. Unless noted, the call rests on the fitted dose curve.

SMILES | NS1 inh | Shiga toxin inh | Pf growth 48h | CHX counter | SARS PLpro yeast | Pf growth 96h
Cc1cc(C(=O)Nc2ccccc2C(=O)O)ccc1NC(=O)COc1cccc(C)c1C | 0 | 0 | 0 | 0 | 0 | ?
CCN(CC)S(=O)(=O)c1cccc(NC(=O)c2ccc(Br)cc2)c1 | - | 0 | ? | 0 | 0 | 0
COc1ccc(C(=O)O/N=C(\N)Cc2ccc(Cl)cc2)cc1OC | 0 | 0 | 7.38µM | 0 | 0 | 10.4µM
COCCNC(=O)c1c(N)n(Cc2ccco2)c2nc3ccccc3nc12 | 0 | 0 | 13.1µM | 0 | 0 | 13.1µM
Cc1cccc(-c2noc(-c3ccoc3C)n2)c1 | 0 | 100.4 | 0 | 34.8 | 0 | 0
N#C/C(=C\c1ccc(N2CCOCC2)o1)C(=O)NCC1CCCO1 (configuration not stated) | 0 | 0 | ? | 0 | 0 | 0
CCCCNC(=O)C1C2C=CC3(CN(Cc4ccc(C)cc4)C(=O)C13)O2 (configuration not stated) | 0 | 0 | 0 | 0 | 0 | 10µM
Cc1c(-c2ccc(Cl)cc2)[n+](=O)c(-c2ccccc2)cn1[O-] | 0 | 0 | 0 | 0 | 0 | 0
COc1cc(CO)cc(Br)c1OCC(=O)N1CCCCC1 | 0 | 0 | 0 | 0 | 0 | -
Cc1n[nH]c(C)c1CCCCOc1ccccc1[N+](=O)[O-] | 0 | 0 | 0 | 0 | 0 | ?
CC(=O)c1ccc(NC(=S)NC(=O)c2c(Cl)c(C)nn2C)cc1 | 0 | 0 | 0 | 0 | 0 | 0
N/C(Cc1ccc(Cl)cc1)=N\OC(=O)c1ccccc1 | 0 | 0 | - | 23.7 | 0 | 10.4µM
Cc1ccc(NC(=O)OCc2cccs2)cc1 | 0 | 81 | 0 | 22 | 0 | 0
Cc1ccc(CCNC(=O)C23C[C@H]4C[C@@H](C2)CC(n2nnc(C)n2)(C4)C3)cc1 | - | 0 | 0 | 41.3 | 0 | 0
O=C(Nc1cccc(S(=O)(=O)N2CCOCC2)c1)C1CCN(S(=O)(=O)c2ccccc2)CC1 | - | - | ? | - | 0 | ?
Fc1cccc(Cl)c1/C=N/Nc1ccccn1 | - | 0 | 0 | 0 | 0 | 0
CCSc1nnc(NC(=O)COc2ccccc2[N+](=O)[O-])s1 | - | 185 | 0 | 62 | 0 | 0
CCN(CC)S(=O)(=O)c1cccc(C(=O)NC(C(=O)Nc2nnc(C)s2)C(C)C)c1 (configuration not stated) | 0 | 0 | 11.7µM | 0 | 0 | -
COc1cccc(C(=O)Nc2cccc(OCC(=O)c3ccccc3)c2)c1 | 0 | 0 | ? | 20.8 | 0 | 0
O=C(COC(=O)c1ccc(Br)o1)NCc1ccccc1Cl | - | - | - | - | 0 | -
O=c1[nH]ccc2c([N+](=O)[O-])cccc12 | 0 | 0 | 0 | 0 | 0 | 0
Cc1cc(C)c(S(=O)(=O)c2ccccc2)c(=O)[nH]1 | 0 | 0 | 0 | 18.0 | 0 | 0
CCOC(=O)c1cc(C(=O)Nc2cccc(C)c2)nn1C | 0 | 155 | 0 | 40 | 0 | 0
Cn1nnnc1SCc1csc(Nc2ccccc2)n1 | 0 | 123.1 | 0 | 27.8 | 0 | 0
O=C(Nc1nc2cc3c(cc2s1)OCO3)C1CCCCC1 | 0 | 108 | 0 | 89 | 0 | 0
SMILES | NS1 inh | Shiga toxin inh | Pf growth 48h | CHX counter | SARS PLpro yeast | Pf growth 96h
O=c1[nH]c(N2CCN(Cc3ccccc3)CC2)nc2c1CCC2 | 0 | 0 | 0 | 0 | 0 | 0
N#C/C(=C\c1ccc(N2CCOCC2)o1)C(=O)NC1CCCCC1 | 0 | 46 | ? | 23 | 0 | ?
CN(C)/C=N/C(=S)Nc1ccc(Cl)cc1 | 0 | 65.4 | 0 | 34.8 | 0 | 0
O=C(/C=C/c1ccccc1)NC(=O)c1ccccc1O | 0 | 51 | 1.3µM | 28 | 0 | 1.7µM
CC(C)(C)C(=O)O/N=C(\N)COc1cccc(Cl)c1 | 0 | 99.4 | ? | 44.0 | 0 | ?
CCOC(=O)N1CCN(c2ncnc3c2cnn3-c2ccc(Cl)cc2)CC1 | 0 | 0 | 0 | 20.1 | 0 | -
CSc1nc(=S)n(-c2ccc([N+](=O)[O-])cc2)c(C)c1C(C)=O | 0 | 0 | 0 | 0 | 0 | ?
CCNC(=S)NNC(=O)c1nn(C)c(C)c1Cl | - | 82.5 | 0 | 0 | 0 | 0
CCOC(=O)c1c(C)n(Cc2ccc(F)cc2)c2ccc(O)cc12 | 0 | 0 | ? | 0 | 0 | 0
Cc1cc(=O)[nH]c(-c2ccc(C(F)(F)F)cc2)n1 | 0 | 0 | 0 | 0 | 0 | 0
C#CCOCCOCCOCCNc1nc(N2CCN(C(=O)CCCCCCCCCCNC(=O)[C@H](CCCCN)n3cc(CCCC(=O)O)nn3)CC2)nc(N2CCN(C(=O)CCCCCCCCCCNC(=O)[C@@H]([C@H](C)O)n3cc(C)nn3)CC2)n1 | - | - | 5.22µM | - | 0 | 5.86µM
O=C(O)c1cc(-c2ccccc2Cl)n[nH]1 | 0 | 0 | - | 0 | 0 | -
Fc1ccccc1/C=N/Nc1nc(N2CCCCC2)nc(N2CCCCC2)n1 | 0 | 0 | ? | 0 | 0 | 0
O=C(CSc1nc2ccccc2c(=O)n1Cc1ccco1)Nc1cccc(O)c1 | 0 | 0 | 0 | 19.0 | 0 | 13.1µM
COc1cc(/C=N/NC(=O)c2nc3ccccn3c2C)cc(OC)c1O | - | 0 | 0 | 0 | 0 | 0
COc1ccc(C2CC(=O)Oc3c(C(CCN4CCCC(C)C4)c4cc(OC)c(OC)c(OC)c4)c(OC)cc(OC)c32)cc1 (configuration not stated) | - | 0 | - | 0 | - | -
CCC(C)C(NCc1cccc(C)c1)C(=O)O (configuration not stated) | 0 | - | - | - | - | -
Cc1ccc(C(=O)NCC(=O)NCCc2ccc(S(N)(=O)=O)cc2)s1 | 0 | 0 | 0 | 0 | 0 | 0
Fc1ccc(NC(=S)NCCc2ccc(Cl)cc2)cc1 | 0 | 93 | 0 | 48 | 0 | 0
Cc1nn(CCC(=O)NNC(=S)Nc2ccc(F)cc2)c(C)c1[N+](=O)[O-] | 0 | 0 | 0 | 0 | 0 | ?
CC1C(=O)N(C)C(=O)c2nc[nH]c21 (configuration not stated) | 0 | - | - | - | - | -
CCCn1nnc(NC(=O)c2cccnc2Cl)n1 | 0 | 0 | 0 | 0 | 0 | ?
CCN1C(=NCC2CC2)N[C@@H](c2cccc(C(F)(F)F)c2)C(C(=O)OC)=C1C | 0 | 0 | ? | 0 | 0 | 11.7µM
COc1cccc(N2CCN(S(=O)(=O)c3cc4c(cc3Cl)NC(=O)CO4)CC2)c1 | 0 | 0 | 0 | 0 | 0 | ?
CC(=O)O[C@]1(C(C)=O)CC[C@H]2[C@@H]3C=C(Cl)C4=CC(=O)CC[C@]4(C)[C@H]3CC[C@@]21C | 0 | 0 | 11.7µM | 0 | 0 | ?
COc1ccc(OC)c(NC(=O)c2cc(-c3cc(Cl)ccc3O)n[nH]2)c1 | 0 | 0 | 1.65µM | 0 | 0 | 8.28µM
CC(C(=O)NCCC1=CCCCC1)c1ccc([N+](=O)[O-])cc1 (configuration not stated) | 0 | 0 | 0 | 0 | 0 | 0
